From PubChem BioAssay AID1159580 (chemical genetic matrix, 2015)
Values joined by “and” are separate entries in the source; they are usually repeats but may differ in a detail not shown here. Identical values can stand only once. Hit rate of the full screen: of about 5,500 compounds, about 2,000 (36%) were called active. Not shown: some 18% with an inconclusive outcome. Cut-off read from the data, not from the text of the source: active = normalized growth mostly below about 0.91 (no sharp cut-off); inconclusive = no clear call, values can overlap the other calls; inactive = mostly above about 0.92. Some of the results follow.

Assay: chemical genetic growth profiling, strain panel (AID 1159580);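 note: tested at 20 µM; growth read once vehicle control cultures reached saturation at 30 °C; 1 = growth at the plate median or of vehicle wells; lower values mean less growth of the strain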
Settings: S. cerevisiae deletion strains, growth OD

Measured: normalized growth

CN(C)C(=O)Nc1ccc(Cl)c(Cl)c1
inactive: locus YAL013W, strain DEP1, hits give low values 0.992 | locus YAL021C, strain ccr4, hits give low values 0.964 | locus YAL026C, strain drs2, hits give low values 0.97 | locus YAL030W, strain snc1, hits give low values 0.987 | locus YBL061C, strain skt5, hits give low values 0.991 | locus YBR009C, strain hhf1, hits give low values 0.926 | locus YBR021W, strain FUR4, hits give low values 0.904 | locus YBR023C, strain chs3, hits give low values 0.983 | locus YBR171W, strain sec66, hits give low values 1.01 | locus YBR229C, strain ROT2, hits give low values 1 | locus YBR231C, strain swc5, hits give low values 1.01 | locus YBR279W, strain paf1, hits give low values 0.97 | locus YCL011C, strain gbp2, hits give low values 0.954 | locus YCL016C, strain dcc1, hits give low values 0.974 | locus YCL029C, strain bik1, hits give low values 1.01 | locus YCL061C, strain MRC1, hits give low values 0.958 | locus YCL069W, strain vba3, hits give low values 0.994 | locus YCR088W, strain abp1, hits give low values 0.991 | locus YDL005C, strain med2, hits give low values 1 | locus YDL035C, strain GPR1, hits give low values 0.983 | locus YDL040C, strain nat1, hits give low values 0.991 | locus YDL074C, strain BRE1, hits give low values 0.899 | locus YDL101C, strain DUN1, hits give low values 0.999 | locus YDL134C, strain PPH21, hits give low values 0.986 | locus YDL185W, strain tfp1, hits give low values 1.02 | locus YDL192W, strain arf1, hits give low values 1 | locus YDR001C, strain nth1, hits give low values 0.99 | locus YDR069C, strain doa4, hits give low values 0.987 | locus YDR101C, strain arx1, hits give low values 1 | locus YDR137W, strain rgp1, hits give low values 1.03 | locus YDR150W, strain NUM1, hits give low values 0.993 | locus YDR159W, strain sac3, hits give low values 0.989 | locus YDR162C, strain NBP2, hits give low values 0.948 | locus YDR195W, strain ref2 1.1 | locus YDR297W, strain sur2, hits give low values 0.98 | locus YDR318W, strain mcm21, hits give low values 0.994 | locus YDR334W, strain swr1, hits give low values 1.01 | locus YDR335W, strain msn5, hits give low values 0.994 | locus YDR388W, hits give low values 0.992 | locus YDR392W, strain spt3, hits give low values 0.888 | locus YDR502C, strain sam2, hits give low values 0.989 | locus YEL003W, strain gim4, hits give low values 0.997 | locus YEL037C, strain rad23, hits give low values 0.993 | locus YEL061C, strain CIN8 (second series), hits give low values 1.01 | locus YEL061C, strain CIN8, hits give low values 0.998 | locus YER015W, strain faa2, hits give low values 0.968 | locus YER016W, strain bim1, hits give low values 0.992 | locus YER110C, hits give low values 1.01 | locus YER111C, strain swi4, hits give low values 1.02 | locus YER155C, strain BEM2 (second series), hits give low values 0.944 | locus YER155C, strain BEM2, hits give low values 1.01 | locus YER167W, strain BCK2, hits give low values 1 | locus YFR010W, strain ubp6, hits give low values 0.994 | locus YGL078C, strain dbp3, hits give low values 1.01 | locus YGL086W, strain mad1, hits give low values 0.997 | locus YGL167C, strain pmr1, hits give low values 0.988 | locus YGL173C, strain kem1, hits give low values 0.993 | locus YGL227W, strain vid30, hits give low values 0.995 | locus YGL240W, strain doc1, hits give low values 0.967 | locus YGL248W, strain PDE1, hits give low values 0.987 | locus YGL253W, strain hxk2, hits give low values 0.951 | locus YGR078C, strain PAC10, hits give low values 0.982 | locus YGR135W, strain pre9, hits give low values 0.98 | locus YGR229C, strain SMI1, hits give low values 0.942 | locus YGR252W, strain gcn5, hits give low values 0.807 | locus YHR013C, strain ard1, hits give low values 0.995 | locus YHR027C, strain rpn1, hits give low values 1.02 | locus YHR030C, strain SLT2, hits give low values 1.01 and 0.992 | locus YHR079C, strain IRE1 (second series), hits give low values 0.992 | locus YHR079C, strain IRE1, hits give low values 0.985 | locus YHR094C, strain hxt1, hits give low values 1 | locus YHR129C, strain ARP1, hits give low values 0.984 | locus YHR142W, strain chs7, hits give low values 0.887 | locus YHR200W, strain rpn10, hits give low values 0.991 | locus YIL066C, strain RNR3, hits give low values 0.981 | locus YIL073C, strain SPO22, hits give low values 0.981 | locus YIL125W, strain kgd1, hits give low values 1 | locus YIR030C, strain dcg1, hits give low values 1 | locus YJL092W, strain hpr5, hits give low values 0.982 | locus YJL095W, strain BCK1 (second series), hits give low values 1 | locus YJL095W, strain BCK1, hits give low values 0.96 and 0.984 | locus YJL115W, strain asf1, hits give low values 1 | locus YJL129C, strain trk1, hits give low values 0.984 | locus YJL134W, strain LCB3, hits give low values 0.996 | locus YJL154C, strain vps35, hits give low values 0.997 | locus YJL164C, strain tpk1, hits give low values 0.952 | locus YJL166W, strain qcr8, hits give low values 0.976 | locus YJL168C, strain set2, hits give low values 1 | locus YJL187C, strain SWE1 (second series), hits give low values 0.999 | locus YJR043C, strain POL32, hits give low values 0.88 | locus YJR066W, strain TOR1, hits give low values 0.93
